PKM2 inhibitor – qHTS Assay for Inhibitors of Human Muscle isoform 2 Pyruvate Kinase; purified PKM2, ATP generation, Kinase-Glo luminescence; Potency, µM (doses to about 57.5 µM), for inactives: top-dose activity change, negative = inhibition, usual class: inhibitors; 260,000 compounds, 0.058% hits; AID 1634, 2009; further: potency means the concentration at half of the fitted maximal effect; nearly all actives have a fitted effect of over 60% in size
Target sequence (P14618 whole entry, looked up, canonical isoform): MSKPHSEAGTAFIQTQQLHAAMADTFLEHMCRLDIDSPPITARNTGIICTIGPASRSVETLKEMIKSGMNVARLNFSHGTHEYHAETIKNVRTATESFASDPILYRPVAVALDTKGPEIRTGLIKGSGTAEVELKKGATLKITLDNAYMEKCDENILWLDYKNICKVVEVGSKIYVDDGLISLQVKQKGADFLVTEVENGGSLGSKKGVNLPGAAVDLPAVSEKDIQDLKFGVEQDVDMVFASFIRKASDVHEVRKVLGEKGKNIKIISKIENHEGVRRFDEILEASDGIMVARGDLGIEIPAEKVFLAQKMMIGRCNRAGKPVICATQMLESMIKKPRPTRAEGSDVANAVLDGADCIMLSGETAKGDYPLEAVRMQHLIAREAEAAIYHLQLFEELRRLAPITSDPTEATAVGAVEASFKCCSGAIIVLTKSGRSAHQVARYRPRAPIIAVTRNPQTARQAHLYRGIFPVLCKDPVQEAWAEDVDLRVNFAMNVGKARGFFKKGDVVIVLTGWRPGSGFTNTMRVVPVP
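Enzyme run at intermediate activity with final 0.1 mM ADP, 0.5 mM PEP (50 mM imidazole pH7.2, 50 mM KCl, 7 mM MgCl2), incubated 1 h at r.t. ATP formed read by Kinase-Glo luminescence, normalized to no-enzyme (full inhibition) and uninhibited wells.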
PKM2 inh CRC – Confirmation Concentration-Response Assay for Inhibitors of Human Muscle isoform 2 Pyruvate Kinase; shares compounds with PKM2 inhibitor; purified hPK-M2, Kinase-Glo ATP luminescence, 1 h; Potency, µM (top dose mostly 57.5 µM), without a hit: at the top dose activity change, negative = inhibition, actives largely listed as inhibitors; 55 compounds, 50% hits
FLuc counter – Secondary assay for Inhibitors of Human Pyruvate Kinase M2 isoform: FLuc Counterscreen; Potency, µM (titrated, usually from 57.5 µM), for inactives: at the highest dose activity, negative = inhibition, hits mostly inhibitors; Kinase-Glo firefly luciferase, luminescence, 8 min; shares compounds with PKM2 inhibitor; 55 compounds, 30% hits
PKM2 inh LDH – Secondary assay for Inhibitors of Human Pyruvate Kinase M2 isoform | shares compounds with PKM2 inhibitor | purified hPK-M2, LDH-coupled NADH fluorescence kinetic | Potency, µM (titrated, usually from 57.5 µM), without a hit: top-dose activity change, negative = inhibition, usual class: inhibitors | 55 tested, under 10 active
Starred values were filed as active, the others as inactive; ? = inconclusive; / = no result given; [ ] = remark or other dose. The sample as a whole holds a higher share of hits than the screen did. The call rests on the fitted dose curve; in most records, active means well fitted curve in the direction sought with a large enough effect; inconclusive means small, poorly fitted or top-dose-only effect, or another doubt; inactive means no such curve, though single readings can be large; an effect the other way counts as inactive or inconclusive.

SMILES	PKM2 inhibitor	others
Cc1ccc(Nc2c(-c3ccsc3)nc3c(C)cccn23)cc1	/	PKM2 inh CRC=8%;FLuc counter=-1%;PKM2 inh LDH=?
CCOC(=O)C1=C(Cc2ccc(C)cc2)C(=O)c2ccccc2C1=O	40%
CC(=O)Nc1ccc(-n2nnnc2SCC(=O)Nc2cccc(NC(=O)c3ccco3)c2)cc1	43%
COc1cc2cc(C#N)c(SCC(=O)Nc3cc(C)on3)nc2cc1OC	64%
O=S(=O)(c1ccc(F)cc1)N1CCN(Cc2ccccn2)CC1	32%
O=[N+]([O-])c1ccc(NCCCNS(=O)(=O)c2ccccc2)c(Cl)c1	86%
CCCNc1nc(Cl)nc(NCc2cccnc2)n1	30%
Nc1nc(-c2ccccc2)cn1N	78%
Cc1ccc(-c2nc3ccccn3c2Nc2ccccc2C)o1	/	PKM2 inh CRC=10%;FLuc counter=2%;PKM2 inh LDH=4.6µM*
Cc1ccc2nc(-c3ccc(C)o3)c(NC3CCCC3)n2c1	/	PKM2 inh CRC=11%;FLuc counter=1%;PKM2 inh LDH=?
CCn1c(=O)c2cc(C(=O)N3CCN(C(=O)c4ccco4)CC3)sc2c2ccccc21	42%
CC1(C)CC(=O)C2=C(C1)O[C@@]1(c3ccsc3)Cc3cc(C#N)ccc3C2O1	40%[11.5 µM]
Cc1cc(-c2nnc(SCC(=O)Nc3nccs3)o2)no1	90%
COc1ccc(C(=O)N=c2nc3ccccn3s2)cc1	7.9µM*	PKM2 inh CRC=13µM*;FLuc counter=5.2µM*;PKM2 inh LDH=-5%
Cc1ccc2nc(-c3ccncc3)c(Nc3ccccc3)n2c1	/	PKM2 inh CRC=16%;FLuc counter=-2%;PKM2 inh LDH=-1%
COc1ccccc1CC(=O)NNS(=O)(=O)c1ccc([N+](=O)[O-])cc1	39%
O=C1CCN(Cc2nc(-c3ccc(Cl)cc3)no2)CCN1	32%
CCOC(=O)C(Cc1ccccc1)C(=O)Nc1nccs1 (stereo not given)	45%
Cc1cc(O)ccc1NS(=O)(=O)c1ccc2c3c(cccc13)C(=O)N2	59%
Cc1ccc2nc(-c3ccc(C)o3)c(Nc3ccc(Cl)cc3)n2c1	/	PKM2 inh CRC=21%;FLuc counter=-1%;PKM2 inh LDH=?
COc1ccc(/C=C/C(=O)NCCNC(=O)c2ccccc2)cc1OC	38%
CCN=C1S/C(=C\c2cc(Br)c(O)c(OC)c2)C(=O)N1CC	2%
O=C(CC(Nc1ccc(F)cc1)C(=O)OCC(=O)c1cccs1)c1ccccc1 (stereo not given)	42%
Cc1ccc(/C=C/C2=Cc3c(sc(NC(=O)CSc4n[nH]c(N)n4)c3C#N)C(C)(C)C2)o1	75%
O=C(N/N=C\c1ccc(-c2ccc([N+](=O)[O-])cc2)o1)C1COc2ccccc2O1 (stereo not given)	40%
SMILES	PKM2 inhibitor	others
O=C(Nc1nc2ccccc2[nH]1)c1ccccc1F	8.9µM*	PKM2 inh CRC=5.2µM*;FLuc counter=4.1µM*;PKM2 inh LDH=-7%
COc1ccc(OC)c2c(C)c(C)[nH]c12	51%
C=CCn1c(COc2ccccc2OC)nc2ccccc21	58%
COc1ccc(CN=C2NN=C(c3ccccc3)CS2)cc1	46%
COCCOC(=O)/C(C#N)=C/c1cn(Cc2ccccc2)nc1-c1cccnc1	65%
Cc1cc(C)c(S(=O)(=O)N(C)CC(=O)NCc2ccncc2)c(C)c1	56%
Cc1ccc2nc(-c3ccco3)c(Nc3ccccc3)n2c1	/	PKM2 inh CRC=-1%;FLuc counter=-1%;PKM2 inh LDH=?
CCN(CC)S(=O)(=O)c1ccc2c(c1)nc(SCc1nc3ccsc3c(=O)[nH]1)n2CC	66%
COc1ccc(C(=O)NCc2oc(-c3ccccc3)cc2C(=O)O)cc1	39%
